The supplement of paper PMC10037445
Over roughly 2,900 compounds, “NF-kB SEAP reporter activity, fold change vs agonist alone” has its median near 0.99; the highest 2% begin near 2.6. Shown is part of a subset that was picked to be rich in the highest values.

Key:
RAW-Dual [1] = assay: NF-kB SEAP reporter activity, fold change vs agonist alone; higher = enhanced NF-kB activity; details: library stock concentration (final ~1000-fold dilution): 10 mM, cytotoxicity flag (confluency mask): not cytotoxic
In short: (§1)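 After 50 nL of library stock was delivered by pin tool to RAW-Dual macrophages (50,000 cells/well, DMEM, 384-well plates), a PRR agonist was added 1 h later and the plates were kept at 37 °C, 5% CO2. Twenty hours later, IRF was read from supernatant by QuantiLuc luminescence and NF-κB by QuantiBlue absorbance at 620 nm. Reporter activity is stated as fold change over agonist-alone wells. Wells with IncuCyte confluency under 70% of agonist controls in both mask sets were counted as cytotoxic.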

RAW-Dual [2] = assay: NF-kB SEAP reporter activity, fold change vs agonist alone; cytotoxicity flag (confluency mask): not cytotoxic; higher = enhanced NF-kB activity
In short: as §1

[3] = agonist: ODN 1826 (TLR9) 0.5 ug/mL
[4] = agonist: Pam2CSK4 (TLR2/6) 0.1 ug/mL
[5] = agonist: Pam3CSK4 (TLR2/1) 0.1 ug/mL

Row | Structure (SMILES) | NF-kB SEAP reporter activity (RAW-Dual [1]; agonist: Imiquimod (TLR7) […]) | NF-kB SEAP reporter activity (RAW-Dual [1]; agonist: MPLA (TLR4) […]) | NF-kB SEAP reporter activity (RAW-Dual [2]; agonist: LPS (TLR4) 0.1 ug/mL) | NF-kB SEAP reporter activity (RAW-Dual [2]; [3]) | NF-kB SEAP reporter activity (RAW-Dual [2]; [4]) | NF-kB SEAP reporter activity (RAW-Dual [2]; [5])
1 | Cn1ncc(Cl)c1-c1cc(C(=O)NC(CN)Cc2ccc(F)c(F)c2)oc1Cl (stereo unspecified) | 1.61 | 1.61 |  |  |  | 
2 | Cn1ncc(Cl)c1-c1cc(C(=O)NC(CN)Cc2ccc(F)c(F)c2)oc1Cl (stereo unspecified) (library stock concentration (final ~1000-fold dilution): 10 mM) |  |  | 1.03 | 2.35 | 1.07 | 1.44
3 | CCOC(=O)C(CCc1ccccc1)NC(C)C(=O)N1Cc2ccccc2CC1C(=O)O.Cl (stereo unspecified) | 1.02 | 1.03 |  |  |  | 
4 | CCOC(=O)C(CCc1ccccc1)NC(C)C(=O)N1Cc2ccccc2CC1C(=O)O.Cl (stereo unspecified) (library stock concentration (final ~1000-fold dilution): 10 mM) |  |  | 0.94 | 1.07 | 1.26 | 1.05
5 | CC(Nc1ncnc2[nH]cnc12)c1cc2cccc(Cl)c2c(=O)n1-c1ccccc1 (stereo unspecified) (library stock concentration (final ~1000-fold dilution): 10 mM) |  |  | 0.744 | 0.653 | 0.665 | 0.549
6 | CC(Nc1ncnc(N)c1C#N)c1cc2cccc(-c3ccc(=O)n(C)c3)c2c(=O)n1C(C)C (stereo unspecified) (library stock concentration (final ~1000-fold dilution): 10 mM) |  |  | 4.83 | 0.722 | 1.22 | 3.02
7 | CC(NC(=O)c1c(N)nn2cccnc12)c1cc2cccc(C#Cc3cnn(C)c3)c2c(=O)n1-c1ccccc1 (stereo unspecified) (library stock concentration (final ~1000-fold dilution): 10 mM) |  |  | 2.34 | 1.3 | 0.628 | 0.931
8 | CC(Nc1ncnc2[nH]cnc12)c1cc2cccc(Cl)c2c(=O)n1-c1ccccc1 (stereo unspecified) | 0.473 | 0.709 |  |  |  | 
9 | CC(Nc1ncnc(N)c1C#N)c1cc2cccc(-c3ccc(=O)n(C)c3)c2c(=O)n1C(C)C (stereo unspecified) | 1.22 | 2.8 |  |  |  | 
10 | CC(NC(=O)c1c(N)nn2cccnc12)c1cc2cccc(C#Cc3cnn(C)c3)c2c(=O)n1-c1ccccc1 (stereo unspecified) | 1.18 | 1.44 |  |  |  | 
11 | Cc1cccc(C)c1OCC(=O)NC(Cc1ccccc1)C(O)CC(Cc1ccccc1)NC(=O)C(C(C)C)N1CCCNC1=O (stereo unspecified) | 1.63 | 2.06 |  |  |  | 
12 | Cc1cccc(C)c1OCC(=O)NC(Cc1ccccc1)C(O)CC(Cc1ccccc1)NC(=O)C(C(C)C)N1CCCNC1=O (stereo unspecified) (library stock concentration (final ~1000-fold dilution): 10 mM) |  |  | 1.37 | 2.09 | 0.396 | 1.03
13 | Cc1ccc(S(=O)(=O)O)cc1.NC(=O)c1cccc2cn(-c3ccc(C4CCCNC4)cc3)nc12 (stereo unspecified) | 0.663 | 1.04 |  |  |  | 
14 | Cc1ccc(S(=O)(=O)O)cc1.NC(=O)c1cccc2cn(-c3ccc(C4CCCNC4)cc3)nc12 (stereo unspecified) (library stock concentration (final ~1000-fold dilution): 10 mM) |  |  | 1.04 | 0.181 | 1.41 | 1.1
15 | Cc1nc2ccc(CN(C)c3ccc(C(=O)NC(CCC(=O)O)C(=O)O)s3)cc2c(=O)[nH]1 (stereo unspecified) (library stock concentration (final ~1000-fold dilution): 10 mM) |  |  | 1.56 | 1.93 | 1.31 | 1.7
16 | Cc1nc2ccc(CN(C)c3ccc(C(=O)NC(CCC(=O)O)C(=O)O)s3)cc2c(=O)[nH]1 (stereo unspecified) | 1.78 | 1.45 |  |  |  | 

Row | Structure (SMILES) | NF-kB SEAP reporter activity (RAW-Dual [1]; agonist: Imiquimod (TLR7) […]) | NF-kB SEAP reporter activity (RAW-Dual [1]; agonist: MPLA (TLR4) […]) | NF-kB SEAP reporter activity (RAW-Dual [2]; agonist: LPS (TLR4) 0.1 ug/mL) | NF-kB SEAP reporter activity (RAW-Dual [2]; [3]) | NF-kB SEAP reporter activity (RAW-Dual [2]; [4]) | NF-kB SEAP reporter activity (RAW-Dual [2]; [5])
17 | CNc1ccc([N+](=O)[O-])cc1-n1cnc(-c2ccc(C(F)(F)F)cc2)c1 (library stock concentration (final ~1000-fold dilution): 10 mM) |  |  | 4.5 | 1.91 | 0.926 | 1.08
18 | CNc1ccc([N+](=O)[O-])cc1-n1cnc(-c2ccc(C(F)(F)F)cc2)c1 | 1.24 | 2.01 |  |  |  | 
19 | O=C(Cc1ccccc1)Nc1nnc(NC2CCN(c3nnc(NC(=O)Cc4ccccc4)s3)CC2)s1 (library stock concentration (final ~1000-fold dilution): 10 mM) |  |  | 1.41 | 0.773 | 0.514 | 0.64
20 | O=C(Cc1ccccc1)Nc1nnc(NC2CCN(c3nnc(NC(=O)Cc4ccccc4)s3)CC2)s1 | 0.998 | 1.26 |  |  |  | 
21 | COc1ccc(C2CC(=O)c3c(O)cc(O)cc3O2)cc1O (stereo unspecified) (library stock concentration (final ~1000-fold dilution): 10 mM) |  |  | 1.12 | 1.2 | 1.26 | 1.33
22 | COc1ccc(C2CC(=O)c3c(O)cc(O)cc3O2)cc1O (stereo unspecified) | 1.28 | 1.11 |  |  |  | 
23 | O=C(O)CCN1C(=O)/C(=C2/C(=O)Nc3ccc(Cl)cc32)SC1=S (library stock concentration (final ~1000-fold dilution): 10 mM) |  |  | 1.86 | 0.841 | 1.4 | 1.57
24 | O=C(O)CCN1C(=O)/C(=C2/C(=O)Nc3ccc(Cl)cc32)SC1=S | 0.954 | 1.18 |  |  |  | 
25 | COc1cc2c(OC3OC(CO)C4OC(C)(C)OC4C3O)c3c(c(-c4ccc5c(c4)OCO5)c2cc1OC)C(=O)OC3 (stereo unspecified) (library stock concentration (final ~1000-fold dilution): 10 mM) |  |  | 2.9 | 0.644 | 1.95 | 3.92
26 | COc1cc2c(OC3OC(CO)C4OC(C)(C)OC4C3O)c3c(c(-c4ccc5c(c4)OCO5)c2cc1OC)C(=O)OC3 (stereo unspecified) | 0.364 | 2.28 |  |  |  | 
27 | COc1cc(/C=C/CO)cc(OC)c1OC1OC(CO)C(O)C(O)C1O (stereo unspecified) | 1.03 | 1.08 |  |  |  | 
28 | COc1cc(/C=C/CO)cc(OC)c1OC1OC(CO)C(O)C(O)C1O (stereo unspecified) (library stock concentration (final ~1000-fold dilution): 10 mM) |  |  | 1.08 | 1.01 | 1.11 | 1.15
29 | COc1cc(-c2oc3cc(O)cc(O)c3c(=O)c2OC2OC(CO)C(O)C(O)C2OC2OC(C)C(O)C(O)C2O)ccc1O (stereo unspecified) | 0.928 | 1.05 |  |  |  | 
30 | COc1cc(-c2oc3cc(O)cc(O)c3c(=O)c2OC2OC(CO)C(O)C(O)C2OC2OC(C)C(O)C(O)C2O)ccc1O (stereo unspecified) (library stock concentration (final ~1000-fold dilution): 10 mM) |  |  | 1.2 | 0.987 | 1.01 | 0.949
31 | CC(NC(CCc1ccccc1)C(=O)O)C(=O)N1CCCC1C(=O)O.O.O (stereo unspecified) | 0.942 | 1.12 |  |  |  | 
32 | CC(NC(CCc1ccccc1)C(=O)O)C(=O)N1CCCC1C(=O)O.O.O (stereo unspecified) (library stock concentration (final ~1000-fold dilution): 10 mM) |  |  | 0.977 | 1.07 | 1.14 | 1.09
